In PubChem BioAssay (EPA / NIEHS):
Values joined by “and” are separate entries in the source; they are usually repeats but may differ in a detail not shown here. Identical values can stand only once. Records with an inconclusive call do not appear. Some structures have more than one record in an assay (separate samples or runs), and their calls can disagree. Active and inactive are the calls of the source. How the source made its calls: active means hit-call score of the fitted dose curve at least 0.9, where 1 is the maximum; inconclusive means response in the unintended direction; inactive means score below 0.9.

Target: AR (gene 367) (UniProt P10275)
Sequence (P10275 whole entry, looked up): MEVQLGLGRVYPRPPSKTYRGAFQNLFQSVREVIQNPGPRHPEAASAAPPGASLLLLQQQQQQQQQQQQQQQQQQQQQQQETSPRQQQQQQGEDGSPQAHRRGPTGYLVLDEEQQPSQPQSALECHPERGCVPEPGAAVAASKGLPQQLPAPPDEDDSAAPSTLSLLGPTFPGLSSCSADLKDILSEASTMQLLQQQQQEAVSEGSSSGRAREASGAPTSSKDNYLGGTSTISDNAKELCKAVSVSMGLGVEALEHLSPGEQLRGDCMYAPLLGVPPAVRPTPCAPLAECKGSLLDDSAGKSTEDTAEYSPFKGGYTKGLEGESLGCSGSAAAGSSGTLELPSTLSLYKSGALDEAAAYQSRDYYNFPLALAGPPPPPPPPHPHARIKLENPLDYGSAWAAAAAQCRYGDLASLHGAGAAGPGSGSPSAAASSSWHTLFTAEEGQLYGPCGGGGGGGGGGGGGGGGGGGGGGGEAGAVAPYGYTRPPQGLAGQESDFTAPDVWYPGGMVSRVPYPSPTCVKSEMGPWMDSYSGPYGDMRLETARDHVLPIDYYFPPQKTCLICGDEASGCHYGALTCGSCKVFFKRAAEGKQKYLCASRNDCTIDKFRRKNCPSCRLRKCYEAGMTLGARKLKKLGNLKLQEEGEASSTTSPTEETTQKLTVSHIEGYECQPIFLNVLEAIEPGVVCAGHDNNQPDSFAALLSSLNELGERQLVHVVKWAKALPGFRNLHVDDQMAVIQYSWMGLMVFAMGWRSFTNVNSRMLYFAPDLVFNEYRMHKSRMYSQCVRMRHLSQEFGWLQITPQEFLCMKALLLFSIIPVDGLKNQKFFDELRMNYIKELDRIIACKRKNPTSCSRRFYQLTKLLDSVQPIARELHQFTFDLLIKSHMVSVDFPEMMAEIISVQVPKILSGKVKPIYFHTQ
Experiment: ACEA_AR_antagonist_80hr: ACEA Biosciences xCELLigence Real-Time Cell Analysis on Androgen Receptor Antagonism for Proliferation (AID 2283787);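 further: 22Rv1 human prostate cancer cells with growth followed by electrical impedance; hits lower the impedance growth signal relative to DMSO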
Outline: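 Impedance readout (RT-CES), 80 h post-dose; loss-of-signal vs DMSO baseline. 22Rv1 cells in assay medium. Compounds: 8-pt 1:4 series, max 100 uM final, up to 0.5% DMSO; n = 2.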

SMILES | outcome | AC50
CC(=O)Oc1ccccc1C(=O)O | inactive | –
COCCOC[C@H](CC1(C(=O)NC2CCC(C(=O)O)CC2)CCCC1)C(=O)Oc1ccc2c(c1)CCC2 (stereo partly specified) | – | 18.2 µM (active)
CNC(=O)[C@H]1O[C@@H](n2cnc3c(NCc4cc(Cl)ccc4OCc4cc(C)no4)ncnc32)[C@H](O)[C@@H]1N | inactive | –
O=C(O)Cc1ccccc1Nc1c(Cl)cccc1Cl | – | 70.9 µM (active)
Cc1cccc(Nc2cc(Cl)nc(SCC(=O)O)n2)c1C | inactive | –
Cc1cccc([N+](=O)[O-])c1C | inactive | –
CCOc1ccc2c(c1)C(C)=CC(C)(C)N2 | – | 72.2 µM (active)
COc1ccc(S(=O)(=O)N2C(=O)[C@@](c3ccccc3OC)(N3C[C@H](O)C[C@H]3C(=O)N(C)C)c3cc(Cl)ccc32)c(OC)c1 | – | 24 µM (active)
COc1cc(/C=C/C(=O)CC(=O)/C=C/c2ccc(O)c(OC)c2)ccc1O | – | 25.9 µM (active)
COCCOCCOC | inactive | –
CN[C@H]1CC[C@@H](c2ccc(Cl)c(Cl)c2)c2ccc(S(N)(=O)=O)cc21 | – | 13.1 µM (active)
Cc1nc(-c2ccc3c(c2)CCN(CCC2CCC(NC(=O)/C=C/c4ccc(F)cc4)CC2)CC3)no1 (stereo unspecified) | – | 23.2 µM (active)
Cc1cc(NC(=O)C(=O)O)cc(C)c1Oc1ccc(O)c2c1CCC2 | inactive | –
Cc1ccc(N(C)C)cc1 | inactive | –
CCCCCC(=O)O | inactive | –
Cc1ccc(C)c(O)c1C | inactive | –
Cc1ccc(C)c(C)c1 | inactive | –
CCCCCCCCCCC | inactive | –
COc1ccc(C)cc1N | inactive | –
COc1ccc2c(c1)c(CC(=O)O)c(C)n2C(=O)c1ccc(Cl)cc1 | – | 34.1 µM (active)
COc1cc(-c2nc(NC(=O)c3cc4cc(C)cc(C)c4n3CC(=O)O)sc2CCC2CCCCC2)c(OC)cc1Cl | – | 11.6 µM (active)

Test system: not listed separately
Experiment: ATG_M_06_XSP2: Attagene TRANS-FACTORIAL Multi-Species (XSP2) HepG2 Assay for M06 Transcription Factor (Internal Marker) (AID 2283811);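 further: internal background marker reporter mRNA measured by RT-PCR and capillary electrophoresis; hits are increases in signal above the DMSO baseline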
Outline: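 HepG2 cells transiently transfected with GAL4-UAS multi-reporter constructs, dosed 24 h with 3 nM 6-alpha-fluorotestosterone plus 1.5 nM norgestrel present to stimulate androgen receptor. Reporter mRNA quantified by RT-PCR, 6-FAM labelling, HpaI digestion and capillary electrophoresis; gain-of-signal fitted versus DMSO baseline.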

SMILES | outcome
CC(C)(C)c1cc(O)c(C(C)(C)C)cc1O | inactive
CC(=O)C(C)=CC1C(C)=CCCC1(C)C (stereo unspecified) | inactive
C=CCOC(=O)c1ccccc1C(=O)OCC=C | inactive

Test system: turtle Estrogen Receptor (ERa), gene 101933533
Experiment: ATG_trERa_XSP2: Attagene TRANS-FACTORIAL Multi-Species (XSP2) HepG2 Assay for turtle Estrogen Receptor (ERa) (AID 2283812);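 further: human HepG2 liver cells transiently expressing turtle ERa-Gal4 chimeric receptor; actives raise reporter signal above DMSO so AC50 reflects agonist activity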
Procedure: ATG_XSP2_multi-species_TRANS is a cell-based, multiplexed assay created by modifying the existing Attagene TRANS-FACTORIAL system to include a panel of nuclear receptors from some or all the following species: human (Homo sapiens), mouse (Mus musculus), frog (Xenopus laevis), zebrafish (Danio rerio), chicken (Gallus gallus), and turtle (Chrysemys picta). The ECOTOX-FACTORIAL format uses HepG2, a human liver cell line, with measurements taken at 24 hours after chemical dosing in a 24-well plate. Xsp2 included 3 nM 6-alpha-fluorotestosterone and 1.5 nM norgestrel to stimulate the androgen receptor.ATG_trERa_XSP2 is one of 29 assay components measured or calculated from the ATG_XSP2_multi-species_TRANS assay. It is designed to make measurements of mRNA induction, a form of inducible reporter, as detected with fluorescence intensity signals by Reverse transcription polymerase chain reaction (RT-PCR) and Capillary electrophoresis technology.The assay endpoint ATG_trERa_XSP2 was analyzed in the positive analysis fitting direction relative to DMSO as the negative control and baseline of activity. […] Furthermore, this assay endpoint can be referred to as a primary readout, because this assay has produced multiple assay endpoints where this one serves a reporter gene function. […]
Human liver HepG2 cells are transiently transfected with multiple reporter transcription units (MRTUs) in 6-well plates using FuGene 6 reagent (Roche; 3 ml FuGene/1 mg DNA). […] A major difference between the CIS and TRANS system is that in CIS activities of endogenous TFs are measured, whereas the TRANS assay evaluates changes in activities of exogenous, chimeric NR-Gal4 proteins. […] The fragments were purified using Qiaquick PCR columns (Qiagen), analyzed on an ABI 3130xL genetic analyzer (Applied Biosystems) with peak positions identified by using a set of X-rhodamine (ROX)-labeled MapMarker1000 molecular weight standards (BioVentures). […]

SMILES | outcome | AC50
CC(C)(C)c1cc(O)c(C(C)(C)C)cc1O | inactive | –
CC(=O)C(C)=CC1C(C)=CCCC1(C)C (stereo unspecified) | – | 29.9 µM (active) and 25.5 µM (active)
C=CCOC(=O)c1ccccc1C(=O)OCC=C | – | 74.3 µM (active) and 100 µM (active)

Target: zebrafish Estrogen Receptor (ER1), esr1 (gene 259252) (UniProt P57717)
Sequence (P57717 whole entry, looked up): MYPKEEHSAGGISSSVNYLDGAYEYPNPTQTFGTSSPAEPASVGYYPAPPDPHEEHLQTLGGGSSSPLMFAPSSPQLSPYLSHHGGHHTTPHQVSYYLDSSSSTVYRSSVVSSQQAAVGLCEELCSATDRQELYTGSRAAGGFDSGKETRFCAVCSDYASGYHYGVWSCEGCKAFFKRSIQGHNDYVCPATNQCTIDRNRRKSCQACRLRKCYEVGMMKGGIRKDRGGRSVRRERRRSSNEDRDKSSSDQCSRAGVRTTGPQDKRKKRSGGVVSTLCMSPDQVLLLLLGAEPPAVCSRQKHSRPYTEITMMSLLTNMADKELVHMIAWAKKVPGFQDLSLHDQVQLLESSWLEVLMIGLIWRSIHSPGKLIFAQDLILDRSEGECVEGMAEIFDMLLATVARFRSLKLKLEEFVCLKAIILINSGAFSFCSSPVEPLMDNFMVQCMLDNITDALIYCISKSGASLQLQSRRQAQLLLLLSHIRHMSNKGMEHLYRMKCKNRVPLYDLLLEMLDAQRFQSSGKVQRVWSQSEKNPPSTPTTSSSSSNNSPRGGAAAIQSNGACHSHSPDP
Experiment: ATG_zfER1_XSP2: Attagene TRANS-FACTORIAL Multi-Species (XSP2) HepG2 Assay for zebrafish Estrogen Receptor (ER1) (AID 2283816)
Outline: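 HepG2 cells transiently transfected with a GAL4-UAS reporter and a chimeric zebrafish ER1-Gal4 construct, dosed 24 h. Reporter mRNA quantified by RT-PCR, labelling, HpaI digestion and capillary electrophoresis, relative to DMSO.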

SMILES | outcome | AC50
CCCc1cc(=O)[nH]c(=S)[nH]1 | inactive | –
CC(C)(C)c1cc(O)c(C(C)(C)C)cc1O | inactive | –
CC(=O)C(C)=CC1C(C)=CCCC1(C)C (stereo unspecified) | inactive | 34.2 µM (active)
C=CCOC(=O)c1ccccc1C(=O)OCC=C | inactive | –

Target: chicken Estrogen Receptor (ERa), ESR1 (gene 396099) (UniProt P06212)
Sequence (P06212 whole entry, looked up): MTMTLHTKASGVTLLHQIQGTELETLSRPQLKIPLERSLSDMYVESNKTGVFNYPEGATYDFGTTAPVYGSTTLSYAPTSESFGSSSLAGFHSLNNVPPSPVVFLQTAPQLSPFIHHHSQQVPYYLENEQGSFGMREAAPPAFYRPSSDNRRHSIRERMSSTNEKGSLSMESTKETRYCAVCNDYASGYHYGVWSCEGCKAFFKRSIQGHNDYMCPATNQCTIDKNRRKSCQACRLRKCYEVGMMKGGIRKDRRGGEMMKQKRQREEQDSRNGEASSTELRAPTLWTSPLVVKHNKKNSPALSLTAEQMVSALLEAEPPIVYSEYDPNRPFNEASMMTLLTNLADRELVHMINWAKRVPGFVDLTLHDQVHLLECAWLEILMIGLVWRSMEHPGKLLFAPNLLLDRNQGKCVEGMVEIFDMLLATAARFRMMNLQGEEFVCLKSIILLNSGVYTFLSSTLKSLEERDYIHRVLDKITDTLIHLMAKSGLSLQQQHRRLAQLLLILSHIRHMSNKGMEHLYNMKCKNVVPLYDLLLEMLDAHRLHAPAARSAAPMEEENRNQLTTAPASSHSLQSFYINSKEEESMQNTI
Experiment: ATG_chERa_XSP2: Attagene TRANS-FACTORIAL Multi-Species (XSP2) HepG2 Assay for chicken Estrogen Receptor (ERa) (AID 2283817);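 further: actives raise reporter signal above DMSO so AC50 reflects ER activation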
Outline: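 HepG2 cells transiently transfected with multiplexed GAL4-UAS reporter units expressing chimeric chicken ERa-Gal4; 24 h compound exposure. Reporter mRNA measured by RT-PCR with 6-FAM labelling, HpaI digestion and capillary electrophoresis; gain-of-signal fitted versus DMSO.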

SMILES | outcome | AC50
CC(C)(C)c1cc(O)c(C(C)(C)C)cc1O | inactive | –
CC(=O)C(C)=CC1C(C)=CCCC1(C)C (stereo unspecified) | – | 19.8 µM (active) and 14 µM (active)
C=CCOC(=O)c1ccccc1C(=O)OCC=C | inactive | 62.3 µM (active)
